{"source": "PubChem BioAssay AID2732", "about": "(Emory University Molecular Libraries Screening Center, 2010)", "note": "Out of some 220,000 compounds screened, about 8,200 (3.7%) were called active. For the sample, actives were picked, then their nearest neighbours and some compounds at random. Unmarked numbers belong to inactive results.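 Rule for the calls: active = compounds that reduced the stress-induced luciferase reporter signal by more than about 70% of percent inhibition (limit read from the data); inactive = the rest.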"}
{"assay": "inhibitors of CHOP promoter induction, primary screen, cell-based, unfolded protein response, luciferase reporter (AID 2732);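 note: 0% = tunicamycin plus vehicle and 100% = wells without tunicamycin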", "settings": "CHO-K1 CHOP-promoter luciferase, tunicamycin-induced, 15-18 h; at 10 µM; active compounds read high"}
{"smiles": "COc1ccc(N2CCC(CNC(=S)Nc3c(C)cccc3C)C2)cc1", "note": "(stereo unspecified)", "inhibition": "18.6%"}
{"smiles": "Cc1ccc2c(C)c(C(=O)N3CCC(N4CCC(C(=O)NC5CC5)CC4)CC3)oc2c1", "inhibition": "25.5%"}
{"smiles": "Cn1c(=O)c2[nH]c(NCC3CCCO3)nc2n(-c2ccccc2)c1=O", "note": "(stereo unspecified)", "inhibition": "8.41%"}
{"smiles": "CC(=O)Nc1ccc(CC#N)cc1", "inhibition": "18.1%"}
{"smiles": "O=C(NCc1ccccc1)c1ccc(S(=O)(=O)Nc2cccc(C(F)(F)F)c2)cc1", "inhibition": "26.6%"}
{"smiles": "Clc1ccc(-c2cc(-c3ccccn3)on2)c(Cl)c1", "inhibition": "63.3%"}
{"smiles": "Nc1cccc(S(=O)(=O)Nc2ccc(SC(F)F)cc2)c1", "inhibition": "6.78%"}
{"smiles": "CC(C)Cc1nc(N2CCOCC2)c(C#N)c2c1CCC2", "inhibition": "91.2% (active)"}
{"smiles": "O=C(NCc1cccnc1)Nc1cccc(NC(=O)NCc2cccnc2)c1F", "inhibition": "7.4%"}
{"smiles": "O=C(C1=C(O)C(=O)N(CCOCCO)C1c1ccccn1)c1cccs1", "note": "(stereo unspecified)", "inhibition": "8.68%"}
{"smiles": "C/C(=N\\NC(=S)Nc1ccc(C)cc1)c1cc2ccccc2o1", "inhibition": "-20.3%"}
{"smiles": "Cn1cc(Cl)c(C(=O)NNC(=S)Nc2cccc(Cl)c2)n1", "inhibition": "9.14%"}
{"smiles": "Cn1c(CC2Sc3ccccc3NC2=O)nnc1SCC(=O)c1ccc(Cl)cc1", "note": "(stereo unspecified)", "inhibition": "11.3%"}
{"smiles": "C/C(=N/NC(=O)CC(=O)N/N=C(\\C)c1ccc([N+](=O)[O-])cc1)c1ccc([N+](=O)[O-])cc1", "inhibition": "-0.51%"}
{"smiles": "O=C(O)c1ccccc1C(=O)Nc1ccccc1[N+](=O)[O-]", "inhibition": "-7.32%"}
{"smiles": "FC(F)(F)c1nc2ccccc2nc1N/N=C/c1ccc(Cl)cc1", "inhibition": "70.3% (active)"}
{"smiles": "Nc1nonc1-c1nc2ccccc2n1Cc1ccc(F)cc1", "inhibition": "84.3% (active)"}
{"smiles": "O=S(=O)(c1ccccc1)c1nc(-c2ccccc2F)oc1NCc1cccnc1", "inhibition": "4.16%"}
{"smiles": "CCC(=O)c1ccc(OCC(=O)Nc2ccc3nc(C)sc3c2)cc1", "inhibition": "0.17%"}
{"smiles": "COc1cc(NC(=O)c2ccc(CNc3c(N4CCCC4)c(=O)c3=O)cc2)cc(OC)c1OC", "inhibition": "-0.87%"}
{"smiles": "Cc1ccc(NC(=S)NC(=O)/C=C/c2ccc(Cl)cc2)cc1", "inhibition": "17.9%"}
{"smiles": "Cc1cccc(C2C3=C(CCCC3=O)N=C3c4ccccc4C(=O)C32)c1", "note": "(stereo unspecified)", "inhibition": "19.4%"}
{"smiles": "Cc1c(C(=O)N(Cc2ccccc2)Cc2cccnc2)cnn1-c1ccc(F)cc1", "inhibition": "0%"}
{"smiles": "CCC(=O)/C(=C(/O)c1ccccc1)c1nc2ccccc2[nH]1", "inhibition": "-37.6%"}
{"smiles": "Cc1cc(C(=O)N2CCC(C(=O)O)CC2)c(C(F)(F)F)o1", "inhibition": "1.47%"}
{"smiles": "COCc1cc(=O)[nH]c(SC)n1", "inhibition": "-4.77%"}
{"smiles": "CC(CC(=O)Nc1cc(C(F)(F)F)ccc1Cl)c1ccccc1", "note": "(stereo unspecified)", "inhibition": "54.4%"}
{"smiles": "Cc1[nH]n(-c2ccc(Cl)cc2)c(=O)c1/C=N/n1c(C)nc2ccccc2c1=O", "inhibition": "26.2%"}
{"smiles": "CCOCc1nnc(NC(=O)CSc2ccc(C)cc2)s1", "inhibition": "12.8%"}
{"smiles": "COc1ccccc1C(c1nnnn1C(C)(C)C)N1CCN(Cc2ccccc2)CC1", "note": "(stereo unspecified)", "inhibition": "-9.46%"}
{"smiles": "O=C(/C=C/Nc1ccc(S(=O)(=O)Nc2cnc3ccccc3n2)cc1)c1cccnc1", "inhibition": "12.4%"}
{"smiles": "Cc1cc(Oc2ccc(Cl)cc2)nc(SCC(=O)c2ccccc2)n1", "inhibition": "70.2% (active)"}
{"smiles": "Cc1ccc2nc(Nc3ncc4c(n3)CC(C)(C)CC4=O)nc(C)c2c1", "inhibition": "7.17%"}
{"smiles": "CCn1c(CN2C(=O)CSc3ccccc32)n[nH]c1=S", "inhibition": "11.5%"}
{"smiles": "Cc1ccc(-c2noc(CN3CCN(Cc4ccccc4)CC3)n2)cc1", "inhibition": "38.4%"}
{"smiles": "O=C(Nc1ccc(S(=O)(=O)Nc2nccs2)cc1)c1cccc(S(=O)(=O)N2CCOCC2)c1", "inhibition": "-32.6%"}
{"smiles": "Cc1ccc(/C=N/NC(=S)NC2CCCCC2)o1", "inhibition": "2.92%"}
{"smiles": "Nc1ccccc1Sc1cc(Cl)nnc1Cl", "inhibition": "20%"}
{"smiles": "Cc1cccc(N=C2NC(=O)/C(=C/c3cn(C)c4ccccc34)S2)c1", "inhibition": "14%"}
{"smiles": "O=C(Cc1ccc(Cl)c(Cl)c1)Nc1ccc(SC(F)F)cc1", "inhibition": "88% (active)"}
{"smiles": "Cc1[nH]n(C)c(=O)c1C(=O)c1c(-c2c(Cl)cccc2Cl)noc1C", "inhibition": "-56.3%"}
{"smiles": "Fc1c(F)c(C(F)(F)F)c(F)c(F)c1N1CCN(c2ccc3nnc(C(F)(F)F)n3n2)CC1", "inhibition": "72.7% (active)"}
{"smiles": "Cc1ccc(C(=O)Cn2cc([N+](=O)[O-])nc2C)cc1", "inhibition": "2.6%"}
{"smiles": "Cc1cc(C)c(C)c(S(=O)(=O)N[C@@H](C)C(=O)OC(C)C(=O)NC(N)=O)c1C", "note": "(stereo partly specified)", "inhibition": "-9.66%"}
{"smiles": "CSCC[C@H](NC(=O)CCCn1nnc2ccccc2c1=O)C(=O)O", "inhibition": "4.06%"}
{"smiles": "Cc1cc(C)c2cc(CN(Cc3nnnn3Cc3ccc(F)cc3)C3CCCC3)c(=O)[nH]c2c1", "inhibition": "8.91%"}
{"smiles": "CCOC(=O)Cn1c2c(c(-c3ccccc3OC)cc1=O)CCCC2", "inhibition": "77.2% (active)"}
{"smiles": "C=CCNC(=O)c1ccc(C)c(Br)c1", "inhibition": "24.2%"}
{"smiles": "NC(=O)[C@H]1CC2(CC(c3cccc(NC(=O)[C@H]4CCC(=O)N4)c3)=NO2)CN1C(=O)c1ccccc1C(=O)c1ccccc1", "note": "(stereo partly specified)", "inhibition": "-11.9%"}
{"smiles": "Oc1ccc(/C=N/NC2=NCCCCC2)c(O)c1", "inhibition": "-12.1%"}
{"smiles": "O=c1oc2ccccc2cc1-c1csc(Nc2ccc(O)cc2)n1", "inhibition": "-72.5%"}
{"smiles": "CCN1CCC2(CC1)N=C(c1ccc(F)cc1)C(=S)N2C(=O)c1ccc(C)cc1", "inhibition": "95.4% (active)"}
{"smiles": "O=C(NCc1ccccc1Cl)NC(=O)c1csc([N+](=O)[O-])c1", "inhibition": "-5.11%"}
{"smiles": "CCOC(=O)c1c(C)nn(-c2ncccc2NC(=O)CCC(=O)O)c1C", "inhibition": "15.2%"}
{"smiles": "S=C(Nc1cccc(Cl)c1)Nc1ccc2cn[nH]c2c1", "inhibition": "-22.9%"}
{"smiles": "Cc1nnc(NC(=O)CCCOc2ccccc2)s1", "inhibition": "26.2%"}
{"smiles": "OCCNc1nc2ccccc2n1-c1ncnc2sc3c(c12)CCC3", "inhibition": "74.4% (active)"}
{"smiles": "CC(C)(C)C1CCC(OC(=O)CCC(=O)Nc2ccccc2)CC1", "note": "(stereo unspecified)", "inhibition": "71.5% (active)"}
{"smiles": "Cc1cc(Nc2ccc(N3CCOCC3)cc2)c2cccc(C)c2n1", "inhibition": "-27.9%"}
{"smiles": "CCN(CC)c1ccc(/C=N/NC(=O)c2cnccn2)c(O)c1", "inhibition": "47.2%"}
{"smiles": "CC(=O)NC(CC(=O)Nc1nccs1)c1ccccc1", "note": "(stereo unspecified)", "inhibition": "-2.49%"}
{"smiles": "COc1ccc(S(=O)(=O)Nc2c(C)n(C)n(-c3ccccc3)c2=O)cc1", "inhibition": "-21.7%"}
{"smiles": "O=C(c1[nH]ncc1-c1ccc(Cl)cc1)C1CO1", "note": "(stereo unspecified)", "inhibition": "-97.8%"}
{"smiles": "CN(C)C(=O)c1nc2ccc(Cl)cn2c1CNCc1cccc(OC(F)(F)F)c1", "inhibition": "-1.69%"}
{"smiles": "CCOc1c(Nc2cccc(Cl)c2)c(=O)c1=O", "inhibition": "18.3%"}
{"smiles": "CCNc1nc(NCC)nc(N(C)n2cnnc2)n1", "inhibition": "2.32%"}
{"smiles": "CCOC(=O)N1CCN(C(=O)C2CCN(Cc3ccc(OC)cc3OC)CC2)CC1", "inhibition": "18.3%"}
{"smiles": "Cc1[nH]nc(-c2ccc(OCc3cnn(-c4ccccc4)c3)cc2O)c1Oc1ccc(Cl)cc1", "inhibition": "51.5%"}
{"smiles": "O=C1NC(=Nc2ccc(Cl)cc2)SC1Cc1cccc(Cl)c1Cl", "note": "(stereo unspecified)", "inhibition": "94.3% (active)"}
{"smiles": "NC(=O)c1c(NC(=O)CSc2nnc(-c3ccco3)n2N)sc2c1CCCC2", "inhibition": "22.2%"}
{"smiles": "Oc1ccc(/C=N/Nc2nc(-c3ccccc3F)nc3ccccc23)c(O)c1", "inhibition": "57.6%"}
{"smiles": "CC(NCc1ccccc1OC1CCCC1)c1ccccc1", "note": "(stereo unspecified)", "inhibition": "11.4%"}
{"smiles": "Cc1ccc(N/C(N)=N/c2nc(C(F)(F)F)cc(C(F)(F)F)n2)cc1", "inhibition": "92.5% (active)"}
{"smiles": "FC(F)(F)c1nc(-c2ccccc2)ncc1-c1nnnn1-c1ccccc1", "inhibition": "49.3%"}
{"smiles": "Cc1cc(N2CCOCC2)nc2ccc(NC(=S)N3CCN(Cc4ccccc4)CC3)cc12", "inhibition": "80.6% (active)"}
{"smiles": "O=C(NC1(C(F)(F)F)NC(=O)N(C2CCCCC2)C1=O)c1ccco1", "note": "(stereo unspecified)", "inhibition": "9.81%"}
{"smiles": "NC(=O)CC(NC(=O)Cc1cccc2ccccc12)c1ccc(NCc2cc(F)ccc2F)c([N+](=O)[O-])c1", "note": "(stereo unspecified)", "inhibition": "99.3% (active)"}
{"smiles": "O=[N+]([O-])c1cccc(-c2nnc3c4ccccc4c4ccccc4n23)c1", "inhibition": "96.5% (active)"}
{"smiles": "S=c1[nH]c2ccccc2c2ccccc12", "inhibition": "-2.18%"}
{"smiles": "Cc1cc(C)cc(NC(=O)NC2CCN(CC(=O)Nc3cccc(Cl)c3C)CC2)c1", "inhibition": "14.5%"}
{"smiles": "CCOC(=O)c1nnn(-c2nonc2OC)c1-c1ccccc1", "inhibition": "24.9%"}
{"smiles": "CCCCNC(=O)c1c[nH]c2ccc(S(=O)(=O)Nc3ccc(OCC)cc3)cc2c1=O", "inhibition": "100% (active)"}
{"smiles": "Cc1[nH]c2ccccc2c1C(=O)COC(=O)C(C)C", "inhibition": "9.48%"}
{"smiles": "N#CC(C(=O)c1ccc(S(=O)(=O)N2CCCCCC2)cc1)c1nc2ccccc2[nH]1", "note": "(stereo unspecified)", "inhibition": "101% (active)"}
{"smiles": "COc1c(C=O)c(CCN(C)C(=O)c2ccc(F)cc2)cc2c1OCO2", "inhibition": "-10.2%"}
{"smiles": "CCN(CC)S(=O)(=O)c1ccc2nc(COC(=O)c3n[nH]c4ccccc34)[nH]c2c1", "inhibition": "104% (active)"}
{"smiles": "CCOC(=O)C1=C(c2ccccc2)NC(=S)NC1c1ccc(Cl)cc1", "note": "(stereo unspecified)", "inhibition": "18%"}
{"smiles": "O=C1C=C(c2ccc(Cl)cc2)C(=O)N1Nc1ccccc1", "inhibition": "108% (active)"}
{"smiles": "C=CCNc1ncnc2ccc(Br)cc12", "inhibition": "27.4%"}
{"smiles": "NC(=O)COc1ccc(C23CC4CC(CC(C4)C2)C3)cc1", "inhibition": "103% (active)"}
{"smiles": "N#Cc1c(N)n(CCOC(=O)c2ccc(Cl)cc2)c2nc3ccccc3nc12", "inhibition": "-17.1%"}
